In all, about 81,000 sequences were measured (“one-hybrid fitness for binding parS DNA”: median about -0.17, highest 2% from about 0.51 on). The list comes from a sample in which the highest values are over-represented; it also holds similar and randomly drawn sequences.
B1: Caulobacter ParB omega fusion; a variant is named by its letters at X, in order, B8GW30 (parent)
chain: MESVVVGEPGMSEGRRGLGRGLSALLGEVDAAPAQAPGEQLGGSREAPIEILQRNPDQPRRTFREEDLEDLSNSIREKGVLQPILVRPSPDTAGEYQIVAGERAWRAAQRAGLKTVPIMVRELDDLAVLEIGIIENVQRADLNVLEEALSYKVLMEKFERTQENIAQTIGKSXSHVANXMRLLXLPDEVQSYLVSGELTAXHARAIAAAADPVALAKQIIEGGLSVRETEALARKAPNLSAGKSKGGRPPRVKDTDTQALESDLSSVLGLDVSIDHRGSTGTLTITYATLEQLDDLCNRLTRGI

Variants of: B1
Assay: one-hybrid fitness for binding parS DNA (scaled: cognate 1, non-cognate 0); higher = stronger binding
Conditions: with parS DNA site
In short: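 Caulobacter ParB libraries with four specificity codons randomised were screened by bacterial one-hybrid selection in the E. coli USO strain, using a HIS3 reporter whose site lies 19 bp from the promoter. Selection ran for 48 hours at 37°C on M9 lacking histidine, with 0.1 mM IPTG and 5 mM 3-AT. Plasmids were Illumina-sequenced before and after selection, three replicate libraries were pooled, and variants with under 10 reads were dropped. Fitness is the log change in each variant's read ratio to wild type, rescaled against the cognate and non-cognate sites.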

Variant	one-hybrid fitness for binding parS DNA
RMEQ	≤ 0.2
QDTM	≤ 0.2
VKRS	≤ 0.2
HTGH	≤ 0.2
RADS	0.966
RANS	0.96
RADP	≤ 0.2
RANP	≤ 0.2
RANH	≤ 0.2
RADH	≤ 0.2
YHVS	≤ 0.2
SKAT	≤ 0.2
RCTR	≤ 0.2
DCPY	≤ 0.2
CRRI	≤ 0.2
RSQT	0.874
RSQK	≤ 0.2
RCQT	0.936
RPQT	≤ 0.2
REQT	≤ 0.2
RDQT	≤ 0.2

Variant	one-hybrid fitness for binding parS DNA
MKGT	≤ 0.2
PHAA	≤ 0.2
CNAG	≤ 0.2
SQES	≤ 0.2
CCPY	≤ 0.2
RKVG	0.942
RKVY	0.412
RKVF	≤ 0.2
RKKG	0.802
RKKD	≤ 0.2
RKKP	≤ 0.2
NRVQ	≤ 0.2
PLNP	≤ 0.2
RKQQ	≤ 0.2
RIQQ	≤ 0.2
RHQC	0.951
RSQQ	≤ 0.2
REQC	≤ 0.2
RHQD	≤ 0.2
RIQY	0.442
RKQY	0.4

Variant	one-hybrid fitness for binding parS DNA
RIQC	1
RKQC	0.825
RHQP	≤ 0.2
RSQC	0.958
VCLS	≤ 0.2
NNQG	≤ 0.2
QKHV	≤ 0.2
RPQC	≤ 0.2
RCQC	0.994
RMQF	≤ 0.2
RLQY	0.495
RDQC	≤ 0.2
NRQC	≤ 0.2
RMQC	1.02
RLQC	0.998
RMQL	≤ 0.2
RRQR	≤ 0.2
RRQC	0.63
RLQQ	≤ 0.2
NGPC	≤ 0.2
QQNS	≤ 0.2

Variant	one-hybrid fitness for binding parS DNA
IKKF	≤ 0.2
DIKG	≤ 0.2
YPGG	≤ 0.2
FNTL	≤ 0.2
LPNG	≤ 0.2
RPRA	≤ 0.2
RCDA	0.567
RENA	≤ 0.2
RPNA	≤ 0.2
RWNA	0.425
RWRA	0.474
RCNA	0.719
RPDA	≤ 0.2
RWDA	0.29
RCRA	0.796
RGNA	0.394
RSNA	0.596
YTPK	≤ 0.2
NRGR	≤ 0.2
WRHM	≤ 0.2
TEAW	≤ 0.2

Reference: a collection of fitness landscapes (doi:10.1016/j.celrep.2020.107928)
